Our source for the growth values is PubChem BioAssay (NCI).

This is part of a sample that, as a whole, favours compounds with a hit. Of some 83,000 tested, about 20% had one in any assay.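 Plates (96-well) were seeded with cells, treated with compound at one concentration, and incubated for 48 hours before percent growth was determined.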 Unmarked numbers belong to inactive results. The source made the active and inactive calls. How the source made its calls: active means growth percent below 10; inactive means the rest.

Some test systems named below: K-562 leukemia; MALME-3M melanoma; MDA-MB-231 breast; RXF 393 renal; SF-268 CNS; SF-295 CNS; SF-539 CNS; UACC-257 melanoma; M14 melanoma; HCT-15 colon; HT29 colon; SNB-75 CNS; SNB-19 CNS; U251 CNS; PC-3 prostate; SK-MEL-5 melanoma; UACC-62 melanoma; LOX IMVI melanoma; SK-MEL-2 melanoma; SK-MEL-28 melanoma.
Assay in all cases: NCI-60 one-dose screen, 48 h (100 = growth as untreated, 0 = no growth, -100 = all killed)
What all share (settings): 10 µM

For `COC(=O)C1(C)Cc2cc(OC(C)=O)c(OC(C)=O)cc2N1` (configuration not stated), the growth in the assay on K-562 leukemia is 16%; with MALME-3M melanoma, 79.7%; with MDA-MB-231 breast it was 101%; in the assay on RXF 393 renal, 61.8%; in the assay with SF-268 CNS, 87.5%; with SF-295 CNS, 121%. The growth with SF-539 CNS was 91.3%; in the assay on UACC-257 melanoma, 19%; in the assay on M14 melanoma, 87.3%; in the assay on HCT-15 colon it was 35.6%; with HT29 colon, 79.8%; in the assay on SNB-75 CNS, 82%. The growth in the assay with SNB-19 CNS was 105%; in the assay on U251 CNS, 81.5%; in the assay with PC-3 prostate, 64.7%; in the assay with SK-MEL-5 melanoma, 76.3%; with UACC-62 melanoma, 56.6%; in the assay on LOX IMVI melanoma, 66%. Besides, in the assay on SK-MEL-2 melanoma, the growth was 85.2%.
For `O=C(CCCCCCC(=O)Nc1cccnc1)NO`, the growth was 5.89% (active) in the assay with K-562 leukemia; -23.1% (active) in the assay on MALME-3M melanoma; 66.4% in the assay with MDA-MB-231 breast; 17.6% in the assay on RXF 393 renal; 41.5% in the assay with SF-268 CNS; 73.6% in the assay on SF-295 CNS. Further, the growth with SF-539 CNS was 50%; in the assay on UACC-257 melanoma, 78.4%; in the assay on M14 melanoma, 29.6%; with HCT-15 colon, 93.1%; with HT29 colon, 13.2%; in the assay on SNB-75 CNS, -13.5% (active). Besides, the growth was 68.1% in the assay with SNB-19 CNS; 42.2% with U251 CNS; 26.3% in the assay on PC-3 prostate; 15.3% in the assay on SK-MEL-5 melanoma; 25.3% with UACC-62 melanoma; 62.4% in the assay with LOX IMVI melanoma. Further, the growth with SK-MEL-2 melanoma is 28.8%.
As to `O=C(C[P+](c1ccccc1)(c1ccccc1)c1ccccc1)C[P+](c1ccccc1)(c1ccccc1)c1ccccc1`, the growth in the assay with K-562 leukemia was -34.2% (active); in the assay with MALME-3M melanoma, -86.5% (active); with MDA-MB-231 breast it was -71.3% (active); in the assay with RXF 393 renal, -70.2% (active); in the assay with SF-268 CNS it was -86.3% (active); in the assay with SF-295 CNS, -72.4% (active). Besides, the growth in the assay on SF-539 CNS is -98.2% (active); in the assay with UACC-257 melanoma it was -82.3% (active); in the assay on M14 melanoma it was -75.4% (active); with HCT-15 colon, -77.6% (active); in the assay on HT29 colon, -77.3% (active); in the assay on SNB-75 CNS, -22.6% (active). The growth is 20.3% in the assay with SNB-19 CNS; -91.8% (active) in the assay on U251 CNS; -77.7% (active) in the assay with PC-3 prostate; -88.9% (active) with SK-MEL-5 melanoma; -79.6% (active) with UACC-62 melanoma; -87.2% (active) in the assay with LOX IMVI melanoma. Besides, the growth in the assay with SK-MEL-2 melanoma is -79.8% (active).
`CCOC(=O)C1CCc2c(ccc3ccccc23)N1CCC#N` (configuration not stated): the growth was 55.5% in the assay with K-562 leukemia; 80.2% with MALME-3M melanoma; 91.5% in the assay on MDA-MB-231 breast; 89% in the assay with RXF 393 renal; 113% in the assay with SF-268 CNS; 88% in the assay on SF-295 CNS. The growth is 110% in the assay on SF-539 CNS; 104% with UACC-257 melanoma; 93.3% with M14 melanoma; 91.9% in the assay on HCT-15 colon; 100% with HT29 colon; 74.2% in the assay with SNB-75 CNS. Moreover, the growth with SNB-19 CNS was 99%; in the assay on U251 CNS, 89.7%; in the assay with PC-3 prostate, 84.9%; in the assay on SK-MEL-5 melanoma it was 89.2%; in the assay with LOX IMVI melanoma it was 85.7%; in the assay with SK-MEL-28 melanoma it was 91.2%. The growth with SK-MEL-2 melanoma is 134%.
As for `CN1CC[C@@H](c2c(O)cc(O)c3c(=O)cc(-c4ccccc4Cl)oc23)[C@@H](O)C1`, the growth with K-562 leukemia is -23.8% (active); in the assay with MALME-3M melanoma it was -68.9% (active); with MDA-MB-231 breast it was 13.4%; in the assay on RXF 393 renal it was 12.4%; in the assay on SF-268 CNS, 9.12% (active); in the assay on SF-295 CNS, 7.54% (active). Besides, the growth with SF-539 CNS was -31.3% (active); with UACC-257 melanoma it was 15.5%; in the assay on M14 melanoma, -58.9% (active); with HCT-15 colon, -26.7% (active); in the assay on HT29 colon, -7.65% (active); in the assay on SNB-75 CNS, -71.9% (active). For the same compound, the growth is 13.6% in the assay on SNB-19 CNS; 8.62% (active) in the assay on U251 CNS; -48.9% (active) in the assay on PC-3 prostate; -38.5% (active) in the assay on SK-MEL-5 melanoma; -48.8% (active) with UACC-62 melanoma; 5.25% (active) in the assay on LOX IMVI melanoma. Also, the growth in the assay on SK-MEL-2 melanoma was -40.7% (active).
Take `c1ccc([C@H]2CN3CCSC3=N2)cc1`: the growth with K-562 leukemia was 91.8%; with MALME-3M melanoma it was 92.3%; in the assay with MDA-MB-231 breast, 101%; with RXF 393 renal it was 101%; in the assay with SF-268 CNS it was 111%; with SF-295 CNS, 91.3%. Also, the growth with SF-539 CNS is 87.8%; in the assay with UACC-257 melanoma, 104%; with M14 melanoma, 85.8%; with HCT-15 colon it was 108%; in the assay on HT29 colon it was 101%; with SNB-75 CNS, -20.8% (active). The growth in the assay with SNB-19 CNS is 110%; in the assay on U251 CNS, 107%; in the assay on PC-3 prostate, 98.9%; with SK-MEL-5 melanoma, 103%; in the assay on UACC-62 melanoma, 99%; with LOX IMVI melanoma, 102%. Also, the growth in the assay on SK-MEL-2 melanoma was 105%.
With `N=C(N)c1ccc(-c2ccc(-c3cccs3)o2)cc1`, the growth with K-562 leukemia is -13.1% (active); in the assay on MALME-3M melanoma, -72.4% (active); in the assay with MDA-MB-231 breast, 0.444% (active); with RXF 393 renal, 39%; in the assay with SF-268 CNS, 61.6%; in the assay with SF-295 CNS it was -52.3% (active). The growth is 77.9% in the assay on SF-539 CNS; -47.3% (active) in the assay on UACC-257 melanoma; -27.4% (active) in the assay on M14 melanoma; -10.2% (active) with HCT-15 colon; -26.5% (active) in the assay with HT29 colon; 40.6% in the assay with SNB-75 CNS. The growth is 73.7% in the assay with SNB-19 CNS; 12.4% in the assay with U251 CNS; 50.5% in the assay with PC-3 prostate; 44.6% in the assay on SK-MEL-5 melanoma; 12.2% in the assay with LOX IMVI melanoma; 47.6% in the assay with SK-MEL-28 melanoma. In addition, the growth in the assay with SK-MEL-2 melanoma is -7.14% (active).
Take `CN(C)CCN1C(=O)c2cccc3cc(N)cc(c23)C1=O`: the growth was 3.5% (active) in the assay with K-562 leukemia; 17.4% in the assay on MALME-3M melanoma; 57% in the assay with MDA-MB-231 breast; 18.3% with RXF 393 renal; 37.8% with SF-268 CNS; 21.1% in the assay with SF-295 CNS. Besides, the growth is 33.4% in the assay with SF-539 CNS; 5.64% (active) in the assay with UACC-257 melanoma; 42% in the assay with M14 melanoma; 11.8% in the assay with HCT-15 colon; 9.24% (active) in the assay on HT29 colon; -5.61% (active) in the assay with SNB-75 CNS. Further, the growth in the assay on SNB-19 CNS is 24.5%; with U251 CNS, 18.4%; in the assay on PC-3 prostate it was 12.6%; in the assay with SK-MEL-5 melanoma it was 8.79% (active); in the assay with UACC-62 melanoma it was 13.3%; in the assay with LOX IMVI melanoma it was 6.24% (active). Besides, in the assay with SK-MEL-2 melanoma, the growth was 29.1%.
